In PubChem BioAssay AID2315 (National Center for Advancing Translational Sciences (NCATS), 2010):
About 27,000 (9.3%) of roughly 290,000 compounds were called active. The list comes from a sample in which actives are over-represented; it also holds similar structures and randomly drawn compounds. Unmarked numbers belong to inactive results. Rule as the data show it: active = inhibition mostly above about 28% (no sharp cut-off); inactive = mostly below about 43%.

Test: A qHTS for Small Molecule Inhibitors of Shiga Toxin; also: 0% is about no effect
Conditions: Vero cells, Shiga toxin protein synthesis inhibition reporter; at 38.7 µM, stronger effect = higher value
In the case of CC(=O)c1nn(-c2cccc(Br)c2)cc1C(=O)c1cccc2ccccc12, the inhibition is reported as -19.7%.
For O=C(NC1=NCCS1)c1ccc(Cl)s1, the inhibition was 149% (active).
In the case of O=C(c1ccc(F)cc1)n1cc(C(=S)N2CCOCC2)c2ccccc21, the inhibition is reported as -2.34%.
CN(CCc1ccccn1)C1CCCN(S(=O)(=O)c2ccccc2Cl)C1 (stereo unspecified) showed an inhibition of -6.64%.
In the case of O=C(CCc1ccccc1F)N1CCN(c2ccccc2)CC1, the inhibition is reported as -0.211%.
CCCC(=O)Nc1ccc(C(=O)N/N=C/c2ccc[nH]2)cc1 gave an inhibition of 13%.
O=C(Nn1cnnc1)c1cc(Cl)ccc1Cl showed an inhibition of 7.38%.
O=C(CN1CCN(S(=O)(=O)c2cc(Cl)ccc2Cl)CC1)c1ccc(O)c(O)c1 gave an inhibition of -3.28%.
For CCOC(=O)Cc1csc(SCC(=O)NC(C)C23CC4CC(CC(C4)C2)C3)n1 (stereo unspecified), the inhibition was 3.03%.
Molecule CN(c1cccc(NC(=O)c2ccc(CN3CCc4ccccc4C3)cc2)c1)S(C)(=O)=O has an inhibition of -12%.
With Cc1cccc(NC(=O)c2cccnc2Cl)n1 the inhibition was 21.6%.
For COc1ccc(N2CCN(S(=O)(=O)CCNC(=O)C34CC5CC(CC(C5)C3)C4)CC2)cc1, the inhibition was -1.41%.
Molecule CC(=O)Oc1ccccc1C1=NN(C(C)=O)C(c2ccccc2)C1 (stereo unspecified) has an inhibition of 18.4%.
Molecule COc1ccc(-c2cc(C(=O)NCCCN3CCOCC3)no2)cc1 has an inhibition of 20%.
In the case of CCOc1ccc(S(=O)(=O)Nc2ccc(OC)nc2)cc1, the inhibition is reported as 33.9%.
With O=C(NCc1cccnc1)c1ccccc1NC(=O)c1c(F)cccc1F the inhibition was -17.6%.
With Cc1c(NC(=O)CCCOc2ccccc2)cccc1[N+](=O)[O-] the inhibition was 10.4%.
Cc1cc(=O)oc2c(C)c(OCC(=O)NCCN3CCOCC3)ccc12 showed an inhibition of -1.86%.
Cc1ccc(-c2nc(CSCC(=O)NC3CCN(Cc4ccccc4)CC3)c(C)o2)cc1 gave an inhibition of 1.51%.
In the case of CCSc1nnc(NC(=O)c2ccc(C)cc2)s1, the inhibition is reported as 71.3% (active).
In the case of COc1cc(C2C(C(=O)c3ccco3)=C(O)C(=O)N2c2cc(C)on2)ccc1OCc1ccccc1 (stereo unspecified), the inhibition is reported as -4.72%.
For CC(=O)c1cc(C#N)c(N2CC(C)OC(C)C2)nc1C (stereo unspecified), the inhibition was -8.18%.
O=C(Nc1cccc(Cl)c1N1CCOCC1)c1cccnc1 gave an inhibition of -2.36%.
For COc1ccc(C2CC(c3ccccc3)=NN2C(=O)COC(=O)COc2ccccc2)cc1 (stereo unspecified), the inhibition was 30.8%.
O=C(CN1CCN(c2ccc(Cl)cc2)CC1)c1ccccc1 showed an inhibition of 12.6%.
Work on Cc1cnc(NC(=O)c2ccccn2)s1 yielded an inhibition of 11.7%.
CC(C)CNS(=O)(=O)c1ccc(OCC(=O)Nc2ccc3c(c2)OCO3)c(Cl)c1 showed an inhibition of -2.63%.
Cc1cc(Cl)nc(NC(=O)Nc2cccc(Cl)c2)n1 gave an inhibition of 61.3%.
With CCN1C(=O)/C(=c2\s/c(=C3\Sc4ccccc4N3C)c(=O)n2C)N(C)C1=S the inhibition was 40.9% (active).
Work on COc1ccccc1-c1nnc(SCC(=O)N2CC(C)CC(C)C2)o1 (stereo unspecified) yielded an inhibition of -7.49%.
With CCOc1cc(/C=C2\SC(N3CCCC(C)C3)=NC2=O)ccc1O (stereo unspecified) the inhibition was 60.1% (active).
Cc1c(C=O)c2ccccc2n1CCOc1ccccc1 showed an inhibition of 31.9%.
With Clc1cccc(N=C2NN=C(c3ccc4c(c3)OCCO4)CS2)c1 the inhibition was 95.2% (active).
Work on C=CCSc1nnc(NC(=O)c2ccc(NC(C)=O)cc2)s1 yielded an inhibition of 26.6%.
Work on O=C(NCCN1CCOC1=O)C1CCC(=O)N(CCc2ccc(Cl)cc2)C1 (stereo unspecified) yielded an inhibition of -3.56%.
Molecule COc1ccc(/C=N/NC(=O)c2cccc(C(F)(F)F)c2)cc1 has an inhibition of 17.5%.
COc1ccc(S(=O)(=O)N2CCC(C(=O)NCCC(=O)NCc3cccc(OC)c3)CC2)cc1 gave an inhibition of -13%.
COc1ccc(OCCCC(=O)NCCc2ccccc2)cc1 showed an inhibition of -4.42%.
Molecule O=S(=O)(Cc1nnnn1-c1ccc(Br)cc1)c1ccc(F)cc1 has an inhibition of -1.52%.
For O=C(CSc1ccc(-c2ccco2)nn1)Nc1cccc(F)c1, the inhibition was 38.8%.
Molecule COc1ccc(NC(=O)c2cccc3c2C(=O)N(CC2CCCO2)C3)cc1OC (stereo unspecified) has an inhibition of 3.68%.
Work on COc1ccccc1OCc1ccc(C(=O)NC(C)c2ccccc2)o1 (stereo unspecified) yielded an inhibition of -4.29%.
In the case of O=C(c1cc(-c2ccc(F)cc2)on1)N1CCN(c2ccc(F)cc2)CC1, the inhibition is reported as -1.74%.
In the case of O=C(Nc1sc2c(c1C(=O)O)CCC2)c1ccccc1F, the inhibition is reported as 15%.
In the case of Cc1nn(CCOc2ccccc2)c(=O)n1-c1ccccc1F, the inhibition is reported as 72.3% (active).
With COc1ccc(C(C)=O)cc1COc1ccc(Cl)c(C)c1 the inhibition was 7.61%.
With COc1ccc(C(=O)Nc2ccccc2C(=O)NCc2ccco2)cc1 the inhibition was 55.1% (active).
With CCn1nnnc1SCC(=O)Nc1ccc(N(C)C)cc1 the inhibition was 44.2% (active).
COc1ccc2oc(C(=O)NCC(Cc3ccccc3)N(C)C)c(C)c2c1 (stereo unspecified) showed an inhibition of 19.2%.
Work on O=C(CSc1nnc(CNC(=O)c2ccc(F)cc2)o1)Nc1ccc2c(c1)OCO2 yielded an inhibition of -2.6%.
O=C(Nc1cc(-c2nc3ncccc3o2)ccc1Cl)c1ccco1 showed an inhibition of -5.97%.
Molecule O=C(O)CCCn1cc(NC(=O)COc2cccc(Cl)c2)cn1 has an inhibition of 12.7%.
For COc1ccc2nc(SCc3ccccc3)nc(C)c2c1, the inhibition was 70.1% (active).
O=C(N/C(=C\c1ccc(F)cc1)C(=O)N1CCCCCC1)c1ccccc1 showed an inhibition of -12.7%.
With COCCNC(=O)CN(Cc1ccco1)C(=O)CCC(=O)Nc1nccs1 the inhibition was -8.05%.
COc1ccc(C)cc1NC(=O)c1ccc(-c2ccc(C(C)=O)cc2)o1 showed an inhibition of -2.76%.
For CC(=O)Cn1cnc2c(cnn2-c2ccccc2)c1=O, the inhibition was 34.2% (active).
COc1ccc(NC(=O)c2ccc(C#CC(C)(C)O)cc2)cc1 gave an inhibition of 28%.
In the case of Cc1ccc2c(c1)N(CC(=O)N1CCOCC1)C(=O)CO2, the inhibition is reported as -3.54%.
CC(C)NC(=O)c1ccc(Cl)cc1Cl gave an inhibition of 8.65%.
In the case of CSCc1ccc(C(=O)Nc2cc(C)cc(C)c2)cc1, the inhibition is reported as 39% (active).
